Hits are enriched below; roughly 2.8% of the tested compounds scored in any of these assays.
PTHR1 ag: agonists of human PTHR1 parathyroid hormone receptor; Potency, µM (titrated, usually from 115 µM), inactives show top-dose activation, most hits filed as activators; Q03431; HEK293 GP2 PTHR1 cells, GloSensor cAMP luminescence, 1 h; AID 743266; 410,000 tested, 0.075% active; further: potency means the concentration at half of the fitted maximal effect; nearly all actives have a fitted effect of over 55% in size
Target sequence (Q03431 whole entry, looked up): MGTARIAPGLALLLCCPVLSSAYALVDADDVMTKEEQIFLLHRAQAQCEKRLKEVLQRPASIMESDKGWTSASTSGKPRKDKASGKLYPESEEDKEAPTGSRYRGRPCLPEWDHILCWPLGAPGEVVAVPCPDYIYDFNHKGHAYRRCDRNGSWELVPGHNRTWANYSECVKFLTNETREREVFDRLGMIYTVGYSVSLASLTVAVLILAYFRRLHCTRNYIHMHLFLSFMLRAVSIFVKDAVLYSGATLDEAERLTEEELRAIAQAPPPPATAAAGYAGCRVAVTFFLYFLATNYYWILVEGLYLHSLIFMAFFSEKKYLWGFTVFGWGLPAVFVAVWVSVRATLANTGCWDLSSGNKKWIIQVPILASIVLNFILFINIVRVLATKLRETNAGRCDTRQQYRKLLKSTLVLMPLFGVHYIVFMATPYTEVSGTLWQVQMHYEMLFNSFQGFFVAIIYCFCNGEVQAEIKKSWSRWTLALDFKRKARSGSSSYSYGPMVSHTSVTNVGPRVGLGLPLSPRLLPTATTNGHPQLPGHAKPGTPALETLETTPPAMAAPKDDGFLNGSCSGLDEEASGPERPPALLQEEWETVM
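HEK-293-derived GP2 cells expressing PTHR1 and a GloSensor cAMP reporter, 3,000/well, plated overnight, given luciferin plus IBMX (each 0.5 mM as added) for 1 h at 37 °C, then compound for 1 h at 37 °C. Luminescence was read after 15 min at room temperature.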
D3 ag: activates the human D3 dopamine receptor. P35462. D3R DiscoveRx beta-arrestin cells, luminescence, 90 min. max activation, %. 410,000 tested, 0.58% active; in the data active means max activation above about 30%; further: 0% is about no effect
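Agonist-mode cell screen: cells plated at 1500/well and incubated overnight at 37 °C, then exposed to library compounds for 90 min at 37 °C. Detection reagent was added for 30–60 min at room temperature, and luminescence was read.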
CBFb RUNX1 block: blocks binding between human CBF-beta and RUNX1; Q01196+Q13951; AlphaScreen CBFb-His/RUNX1-biotin binding, biochemical; Potency, µM (titrated, usually from 59.8 µM), inactives show at the highest dose activity, negative = inhibition, usual class: inhibitors; 230,000 tested, under 10 active; AID 1477; further: % of control where 0% means no effect
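Compounds were screened at multiple concentrations against a preformed CBF-beta(His)/RUNX1(biotin) complex (30 nM of each) for 15 min at room temperature, followed by 90 min with nickel and streptavidin beads and AlphaScreen reading.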
Integrin act MD: activates integrin-mediated alleviation for muscular dystrophy; alpha7betagal myoblasts, beta-gal FDG fluorescence, 48 h; Potency, µM (series often up to 38.3 µM), for the others: at the highest dose activation, most hits filed as activators; 350,000 tested, 0.064% active;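 further: potency means the concentration at half of the fitted maximal effect; 100% = response of the positive control SU9516; nearly all actives have a fitted effect of over 60% in size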
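Alpha7betagal+/- myoblasts (passage 13) were plated 16-24 hr, then exposed to compounds (1:260 dilution of DMSO stock) for 48 hours at 37C. After MPER lysis, β-galactosidase reporter activity was read as FDG fluorescence (ex 480/em 540) after 30 minutes.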
MBNL1 CUG block: inhibitors of human MBNL1 binding to CUG repeat RNA; Q9NR56; TR-FRET MBNL1-His/biotin-(CUG)12 binding, 665/545 ratio; Potency, µM (titrated, usually from 57.5 µM), without a hit: at the highest dose activity change, negative = inhibition, hits mostly inhibitors; 280,000 tested, 0.036% active; AID 2675; active means well fitted inhibition curve with a large enough effect in the signal ratio, with a control signal flat, not every such curve was filed as active; inconclusive means small, poorly fitted or top-dose-only effect, or effect the other way, or a change in a side signal; inactive means no such curve, though single readings can be large or run the other way; the % refers to the signal ratio; further: potency means the concentration at half of the fitted maximal effect; on the % scale 0 is the no-effect control and ±100 the full control effect
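Inhibition of protein-RNA binding appears as loss of TR-FRET between terbium anti-His antibody on MBNL1-His and streptavidin-XL665 on biotin-(CUG)12. Activity is normalized to buffer-only and uninhibited-complex controls.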
DRD3 antagonist: blocks the human D3 dopamine receptor. 360,000 tested, 2.5% active. max response, negative = inhibition, %. AID 652054. D3R cells, DiscoveRx beta-arrestin luminescence, antagonist mode; hits give low values; in the data active means max response below about -50%; inconclusive means no clear call, values can overlap the other calls; further: on the % scale 0 is the no-effect control and ±100 the full control effect
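Cells expressing the human receptor were seeded at 1500 cells/well, incubated overnight at 37 degrees C in 5% CO2, then exposed to library compounds with dopamine controls for 90 minutes at 37 degrees C before luminescent detection.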
* hit, by the source's call; [ ] = dose if it differs, or a comment. Unless noted, the call rests on the fitted dose curve; in most records, active means well fitted curve in the direction sought with a large enough effect; inconclusive means small, poorly fitted or top-dose-only effect, or another doubt; inactive means no such curve, though single readings can be large; an effect the other way counts as inactive or inconclusive.

Screening Cn1cccc1C(=O)NC(=O)COC(=O)c1ccc(S(C)(=O)=O)cc1 returned PTHR1 ag 17%, D3 ag -10, Integrin act MD 27% and DRD3 antagonist 32.
Screening COc1ccc(NC(=O)CCCS(=O)(=O)c2nc(-c3ccccc3OC)cc(C(F)(F)F)n2)c(OC)c1 returned PTHR1 ag inactive and D3 ag -6.
CC(=O)N[C@@H](C=O)[C@H](O)[C@H](O)[C@@H](O)CO was read as D3 ag -1.
Screening CCC(c1nnnn1CCOC)N1CCN(Cc2ccccc2)CC1 (stereo not drawn) returned PTHR1 ag inactive, D3 ag -17, CBFb RUNX1 block 9%, Integrin act MD -6%, MBNL1 CUG block -3% and DRD3 antagonist -14.
Screening COCCNC(=O)C1(C)CCCN(C(=O)c2cnc3ccccc3n2)C1 (stereo not drawn) returned PTHR1 ag -19%, D3 ag 6 and DRD3 antagonist -5.
Screening COc1ccc(S(=O)(=O)/N=C2\C=C(Nc3ccc(O)cc3)C(=O)c3ccccc32)cc1 returned PTHR1 ag -18%, D3 ag -34, Integrin act MD -25%, MBNL1 CUG block inconclusive and DRD3 antagonist -80*.
CN(C)CC/C=C1\c2cc(Cl)ccc2Sc2cc(F)c(F)cc21 was read as PTHR1 ag inactive, D3 ag -18, Integrin act MD -72% and DRD3 antagonist -104*.
Screening CCOc1ccc(N2CC(C(=O)Nc3nnc(Cc4ccc(OC)c(OC)c4)s3)CC2=O)cc1 (stereo not drawn) returned PTHR1 ag inactive, D3 ag 5, Integrin act MD -46%, MBNL1 CUG block -3% and DRD3 antagonist 7.
O=S(=O)(c1ccccc1)N(Cc1nc(-c2ccccc2)no1)C1CCCCC1 was read as PTHR1 ag -9%, D3 ag -15, CBFb RUNX1 block inconclusive, Integrin act MD -30%, MBNL1 CUG block 1% and DRD3 antagonist -53*.
For C=CCn1nc(-c2ccccc2)cc1C(=O)OCC the results were PTHR1 ag inactive, D3 ag 40*, Integrin act MD 19% and DRD3 antagonist 112.
Screening Cc1sc(NC(=O)/C=C/c2ccco2)c(C(=O)OC(C)C)c1C returned PTHR1 ag inactive, D3 ag 32*, CBFb RUNX1 block 0%, Integrin act MD 8%, MBNL1 CUG block -12% and DRD3 antagonist 5.
O=C(N/N=C(\c1ccccc1)c1ccccn1)c1ccccc1Cl was read as PTHR1 ag inactive, D3 ag -4, Integrin act MD -60%, MBNL1 CUG block -1% and DRD3 antagonist inconclusive.
Screening O=C(O)Cn1c(SCc2ccccc2)nc2ccccc21 returned PTHR1 ag inactive, D3 ag 4, CBFb RUNX1 block 3%, Integrin act MD 1%, MBNL1 CUG block -5% and DRD3 antagonist -53*.
For Cc1sc2ncnc(N3CCC(C(=O)NNC(=O)COc4ccccc4F)CC3)c2c1C the results were PTHR1 ag -44%, D3 ag 34*, Integrin act MD 1% and DRD3 antagonist 10.
For Cc1cccc(CN2CCCC(C(=O)N3CCc4ccccc4C3)C2)c1 (stereo not drawn) the results were PTHR1 ag -7%, D3 ag 1, CBFb RUNX1 block 4%, Integrin act MD inconclusive, MBNL1 CUG block -6% and DRD3 antagonist 45.
CC(=O)c1ccc(OC2(C)CCN(Cc3csc4ccccc34)C2)cc1 (stereo not drawn) was read as PTHR1 ag -10%, D3 ag -10 and DRD3 antagonist -53*.
